An excerpt weighted towards active compounds, which were near 5.1% of everything screened.
TMEM16A inh: TMEM16A chloride channel inhibitors, primary screen, cell-based, HTS | Anoctamin-1 (Mus musculus), Q8BHY3 | HEK293 TMEM16A/YFP iodide influx fluorescence, ionomycin | normalized B-score (activity score, 25-100; higher = stronger inhibition) at 10 µM | actives 1.2% (n = 310,000);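 active = ratio plate-corrected score three or more library SD toward inhibition, starting fluorescence score within five deviations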;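 also: score derived from kinetic fluorescence span divided by baseline fluorescence per well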
Target sequence (Q8BHY3 whole entry, looked up): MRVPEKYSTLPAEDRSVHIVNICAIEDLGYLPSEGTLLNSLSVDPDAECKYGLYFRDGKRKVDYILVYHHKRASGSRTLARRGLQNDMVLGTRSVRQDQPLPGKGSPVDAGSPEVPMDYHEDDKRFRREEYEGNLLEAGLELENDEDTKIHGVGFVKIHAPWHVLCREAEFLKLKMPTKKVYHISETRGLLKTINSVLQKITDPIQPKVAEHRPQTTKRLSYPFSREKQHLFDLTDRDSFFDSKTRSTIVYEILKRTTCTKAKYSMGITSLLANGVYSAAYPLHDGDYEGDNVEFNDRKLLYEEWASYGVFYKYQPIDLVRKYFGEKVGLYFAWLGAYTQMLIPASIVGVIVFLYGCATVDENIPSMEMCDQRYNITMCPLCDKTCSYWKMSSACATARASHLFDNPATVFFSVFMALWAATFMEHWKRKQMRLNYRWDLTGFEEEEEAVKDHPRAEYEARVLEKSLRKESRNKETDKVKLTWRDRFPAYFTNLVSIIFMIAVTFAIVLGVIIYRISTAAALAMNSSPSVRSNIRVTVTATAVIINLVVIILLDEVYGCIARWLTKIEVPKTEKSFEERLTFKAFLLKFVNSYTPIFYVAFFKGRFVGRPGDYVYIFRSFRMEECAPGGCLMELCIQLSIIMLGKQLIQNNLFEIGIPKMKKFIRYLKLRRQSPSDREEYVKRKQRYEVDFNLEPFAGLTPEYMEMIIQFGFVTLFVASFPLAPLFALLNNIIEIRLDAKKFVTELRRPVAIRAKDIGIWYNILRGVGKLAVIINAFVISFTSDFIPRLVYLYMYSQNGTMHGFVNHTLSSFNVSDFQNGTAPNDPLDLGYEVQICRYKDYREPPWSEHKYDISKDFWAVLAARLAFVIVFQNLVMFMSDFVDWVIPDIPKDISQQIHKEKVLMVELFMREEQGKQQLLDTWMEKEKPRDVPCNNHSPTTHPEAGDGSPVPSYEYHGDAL
MPTP block: mitochondrial permeability transition pore inhibitors, primary screen, biochemical, isolated mouse mitochondria, absorbance; inhibition, % at 10 µM; AID 602449, 2012; actives 1.4% (n = 360,000); Ca2+ swelling absorbance, 30 min;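 active = inhibition of 50% or more, scaled per plate between neutral and stimulator controls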;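 also: 0% = DMSO wells given calcium and 100% = 1 mM EGTA wells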
ANO1 activ: TMEM16A chloride channel activators or potentiators, primary screen, cell-based, HTS. HEK293 TMEM16A/YFP-H148Q/I152L, iodide quench fluorescence; hits give low values. B-score at 10 µM. actives 0.3% (n = 340,000);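 active = fluorescence-ratio B-score plate-corrected deviation score at least 3 library SD below zero, with starting fluorescence score within 5 deviations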;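 also: channel opened by trigger with iodide after compound preincubation; score built on the fluorescence ratio of max minus min over baseline; more negative score means more quench and so TMEM16A activation or potentiation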
NR3A LBD binder: binders of NR3A ligand-binding domain, primary screen, biophysical, differential scanning fluorimetry, uHTS; Glutamate receptor ionotropic, NMDA 3A (GRIN3A) ligand-binding domain; NR3A LBD differential scanning fluorimetry, Tm shift; 0% = protein alone, 100% = glycine-bound protein; Tm shift relative to glycine control, % at 25 µM; actives 2.5% (n = 340,000);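 active = melting temperature shift of at least 10% of the positive control shift, at one fixed dose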
CRFBP-R2 agonist: agonists of CRF-BP/CRF-R2 complex, primary screen, cell-based, HEK293, calcium dye fluorescence, uHTS | actives 0.46% (n = 350,000) | activation, % at 13.2 µM | calcium dye fluorescence (FLIPR); percent of saturating CRF peptide response | CRF-binding protein / CRF receptor 2 complex (human);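 active = activation of at least 50%, plus an integration ratio under a set limit after plate pattern correction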;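 also: plate controls were neutral control wells without compound for no effect and CRF at EC100 for full effect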
CRFBP-R2 block: antagonists of CRF-BP/CRF-R2 complex, primary screen, cell-based, HEK293, calcium dye fluorescence, uHTS; actives 0.59% (n = 350,000); AID 588475, 2011; inhibition, % at 11.8 µM; CRF-induced calcium fluorescence;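 active = inhibition of the ligand-induced calcium signal above about 50% at the single tested concentration, limit read from the data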
MPTP counter: fluorescence retest of MPTP screen hits in isolated mitochondria, single concentration | inhibition, % at 10 µM | membrane potential, Rhodamine 123 fluorescence | AID 624504, 2012 | shares compounds with MPTP block | actives 78% (n = 5,000); in the data active = inhibition above about 22%;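 also: 0% = DMSO vehicle and 100% = positive control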
MPTP abs DR: mitochondrial permeability transition pore inhibitors, dose response, biochemical, absorbance, uHTS hits; shares compounds with MPTP block; isolated mitochondria swelling; IC50, µM; actives 58% (n = 780); in the data active = IC50 below about 20 µM
MPTP counter DR: fluorescent counter-screen in isolated mitochondria, dose response, counter-screen for MPTP inhibitor project, biochemical, fluorescence, uHTS hits; AID 651564, 2012; shares compounds with MPTP block; isolated mitochondria counterscreen, fluorescence read-out; actives 49% (n = 780); IC50, µM; in the data active = IC50 below about 80 µM
The depositor's hits bear a star; i = inactive; x = no result shown; + = active, no number.

SMILES | TMEM16A inh | MPTP block | ANO1 activ | NR3A LBD binder | CRFBP-R2 agonist | CRFBP-R2 block | MPTP counter | others
CCOC(=O)c1[nH]c(C)c(/C(O)=C2\C(=O)C(=O)N(CCN3CCOCC3)C2c2cccs2)c1C (stereo unspecified) | i | + | i | -1 | 2 | -5 | 1
O=C(c1ccc(-c2ccccc2)c(F)c1)C1CCCN(C(=O)c2cncs2)C1 (stereo unspecified) | i | 52* | i | -2 | 6 | -4 | 52*
Cc1ccc(S(=O)(=O)NCc2ccncc2)c(C)c1C | i | 95* | i | -1 | 53* | -8 | 91*
N#Cc1cc(C(=O)c2cc(Br)ccc2O)cn(Cc2ccccc2)c1=O | i | 52* | i | 0 | 1 | -11 | 77*
FC(F)(F)c1ccc(NC(=S)NC2CCCCC2)cc1 | i | 99* | i | 1 | 16 | -4 | 78*
Cc1cccc(N2CCN(C(=O)CCC(=O)N3CC(C)Oc4ccc(C)cc43)CC2C)c1 (stereo unspecified) | i | -2 | i | -1 | 0 | -7 | x
O=C(COc1ccc(F)cc1)N1CCC(Cc2ccccc2)CC1 | i | 0 | i | -14 | -2 | -10 | x
O=C(Nc1ccc2c(c1)OCCO2)c1ccc(Cl)c(Cl)c1 | i | 0 | i | -1 | -1 | 0 | x
COc1ccc(C=CC(=O)c2ccc(OC)c(OC)c2O)cc1OC | x | -1 | i | 2 | -4 | -16 | x
COc1cccc(CN(C)C(=O)CNC(=O)c2cccs2)c1OC | i | -1 | i | -1 | 0 | -7 | x
FC(F)(F)c1cccc(NC(=S)NC2CCCC2)c1 | i | 100* | i | -2 | 30 | 23 | 83*
CCCCCC(=O)N1C[C@@H](O)[C@H](n2cc(COC(=O)c3ccccc3)nn2)C[C@@H]1c1ccccc1 | x | -2 | x | x | 1 | -28 | x
COc1cc(/C=N/Nc2snc(SC)c2C#N)cc(OC)c1OC | i | 73* | i | -1 | 0 | 20 | 75*
CCc1nnc(NC(=O)c2ccc(-c3ccc(C(C)=O)cc3)o2)s1 | x | 0 | i | 2 | -1 | -2 | x
COc1ccc(S(=O)(=O)NC(=O)C2(C)CCN2C(=O)Cc2cccc3ccccc23)cc1 (stereo unspecified) | x | 1 | x | x | x | x | x
CC1(C)Cc2ccccc2-c2nc(-c3ccccc3)oc(=O)c21 | i | 70* | i | 4 | -1 | 19 | -4 | MPTP abs DR=7.6*;MPTP counter DR=>80
Cc1cc(C)c2nc(N(CCCN(C)C)C(=O)C3=COCCO3)sc2c1 | i | 61* | i | 0 | 3 | -3 | -16 | MPTP abs DR=12*;MPTP counter DR=>80
COc1cccc(C(=O)N2CCN(Cc3ccccn3)CC2)c1 | i | -1 | i | 2 | 1 | -4 | x
CCN(C[C@H]1N[C@@](Cc2ccccc2)(C(=O)OC)[C@H]2C(=O)N(Cc3ccccc3)C(=O)[C@@H]12)C(=O)Nc1ccc(Cl)cc1 | x | 63* | x | 17* | 4 | 2 | 100*
O=C(NCCC1=CCCCC1)Nc1ccc2nsnc2c1 | i | 85* | i | 2 | 10 | -15 | 85*
O=C1NC[C@H](CCCCN2C[C@H](Cc3ccccc3)N(CCc3ccc(O)cc3)C(=O)C2=O)N(CCc2ccccc2)C1=O | x | 1 | x | x | x | x | x
COC(=O)c1ccc(NC(=O)Nc2ccc(F)cc2)cc1 | i | 64* | i | 18* | 14 | 12 | 96*
O=C(Nc1ccc(F)cc1)Nc1cc(S(=O)(=O)N2CCOCC2)ccc1N1CCCC1 | i | 0 | i | -3 | -2 | -5 | x
NC(Cc1ccc(C(F)(F)F)cc1)c1csc(Nc2nccc(C(F)(F)F)n2)n1 (stereo unspecified) | x | 3 | x | x | x | x | x
CCOC(=O)c1ccc(NC(=S)NC(=O)C2CCCC2)cc1 | i | 1 | i | -2 | 2 | -5 | x
SMILES | TMEM16A inh | MPTP block | ANO1 activ | NR3A LBD binder | CRFBP-R2 agonist | CRFBP-R2 block | MPTP counter | others
COc1ccccc1NC(=O)COc1ccc(/C=N/NS(=O)(=O)c2ccc(C)cc2)cc1 | i | 0 | i | 5 | 0 | 7 | x
CCOC(=O)c1c(NC(=O)Cc2ccccc2)sc2c1CC(C)(C)NC2(C)C | i | 71* | i | -1 | 0 | -37 | -4 | MPTP abs DR=i;MPTP counter DR=>80
N/C(=N\OC(=O)Nc1ccc(Cl)cc1)c1ncc(C(F)(F)F)cc1Cl | i | 56* | i | 7 | 2 | -4 | 113*
COc1ccc2nc(NC(=O)/C=C/c3ccc4c(c3)OCO4)sc2c1 | i | x | x | x | x | x | x
COc1ccc(Cl)c(N2CCN(CCCNC(=O)Nc3ccc(C)cc3)CC2)c1 | i | 80* | i | 2 | -2 | -10 | -9 | MPTP abs DR=9.4*;MPTP counter DR=37*
CN(C)CCN(C(=O)c1ccc2ccccc2c1)c1nc2ccc(Br)cc2s1 | i | 0 | i | -1 | 5 | -29 | x
O=C(Nc1ccc(Cl)c(Cl)c1)Nc1ccccc1NS(=O)(=O)c1cccs1 | 100* | 87* | i | 34* | 1 | -14 | 92*
COc1ccc(CCNc2ncnc3sc(C)cc23)cc1OC | i | 101* | i | 3 | 0 | 15 | 96*
COc1ccc(-c2ocnc2C(=O)NCc2nn(-c3ccccc3)nc2C)cc1 | i | 98* | i | 2 | 7 | 6 | 87*
Fc1ccccc1C1c2cccn2CCN1C(=S)Nc1ccc(Br)cc1 (stereo unspecified) | i | 101* | -4.6* | 7 | 8 | -12 | 92*
CCCCC[C@H](C)N1C[C@@H](COCc2ccccc2)Oc2cc(N3CC[C@H](O)C3)ccc2S1(=O)=O | x | 1 | x | x | x | x | x
CC(C)OC(=O)NC(C)(C)COC(=O)Nc1cccc(Cl)c1 | i | 82* | i | -1 | 0 | -23 | 96*
